PubChem BioAssay (NCI)
About 83,000 compounds went through this panel and 20% of them were active in at least one assay; those are over-represented in the sample as a whole.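 Cell lines were cultured in 96-well plates, exposed to a single compound concentration, and assessed for percent growth 48 hours later.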 The source made the active and inactive calls. How the source made its calls: active means growth percent below 10; inactive means the rest.

How the values were obtained:
Assay in all cases: NCI-60 one-dose screen, 48 h (100 = growth as untreated, 0 = no growth, -100 = all killed)
Conditions in all cases: 10 µM unless noted
SR leukemia = test system: SR leukemia
RPMI-8226 leukemia = test system: RPMI-8226 leukemia
OVCAR-8 ovarian = test system: OVCAR-8 ovarian
OVCAR-5 ovarian = test system: OVCAR-5 ovarian
OVCAR-4 ovarian = test system: OVCAR-4 ovarian
SK-OV-3 ovarian = test system: SK-OV-3 ovarian
IGROV1 ovarian = test system: IGROV1 ovarian
OVCAR-3 ovarian = test system: OVCAR-3 ovarian
HS 578T breast = test system: HS 578T breast
NCI/ADR-RES ovarian = test system: NCI/ADR-RES ovarian
T-47D breast = test system: T-47D breast
BT-549 breast = test system: BT-549 breast
MDA-MB-435 melanoma = test system: MDA-MB-435 melanoma
SW-620 colon = test system: SW-620 colon
MCF7 breast = test system: MCF7 breast
HCT-116 colon = test system: HCT-116 colon
HCC-2998 colon = test system: HCC-2998 colon
KM12 colon = test system: KM12 colon

Measured: growth

COc1ccc(C(=O)c2cc3c(N)c(C(=O)Nc4cccc(Cl)c4C)sc3nc2C)cc1
inactive: OVCAR-5 ovarian 40.9% | OVCAR-4 ovarian 39.2% | SK-OV-3 ovarian 25.9% | IGROV1 ovarian 24.8% | HS 578T breast 15% | T-47D breast 40.9% | BT-549 breast 36.9% | SW-620 colon 23.2% | MCF7 breast 19.4% | HCC-2998 colon 17.1%
active: SR leukemia -27.1% | RPMI-8226 leukemia 1.21% | OVCAR-8 ovarian 5.92% | OVCAR-3 ovarian -5.77% | NCI/ADR-RES ovarian 8.86% | MDA-MB-435 melanoma -6.97% | HCT-116 colon 7.35%

C=C1C(=O)O[C@H]2[C@H]1CC/C(COC(=O)CCCc1c[nH]c3ccccc13)=C\CC[C@@]1(C)O[C@@H]21
inactive: OVCAR-8 ovarian 66.3% | OVCAR-5 ovarian 94.7% | OVCAR-4 ovarian 65.8% | SK-OV-3 ovarian 98.2% | IGROV1 ovarian 45.8% | OVCAR-3 ovarian 28.3% | HS 578T breast 74% | NCI/ADR-RES ovarian 72.2% | T-47D breast 57.3% | BT-549 breast 41.1% | MDA-MB-435 melanoma 60.3% | SW-620 colon 24.9% | MCF7 breast 11% | HCC-2998 colon 102%
active: SR leukemia 1.59% | RPMI-8226 leukemia -17.6% | HCT-116 colon -77.5%

Cc1nn(-c2ccccc2)c(N2CCOCC2)c1/C=N/N=c1\sc2ccccc2n1C
inactive: SR leukemia 36.7% | RPMI-8226 leukemia 52.9% | OVCAR-8 ovarian 93.9% | OVCAR-5 ovarian 82% | OVCAR-4 ovarian 98.6% | SK-OV-3 ovarian 76.9% | IGROV1 ovarian 89.5% | OVCAR-3 ovarian 104% | HS 578T breast 91.2% | NCI/ADR-RES ovarian 94.9% | T-47D breast 51.7% | BT-549 breast 81.5% | MDA-MB-435 melanoma 92.1% | SW-620 colon 82.7% | MCF7 breast 68.5% | HCT-116 colon 49.6% | HCC-2998 colon 106% | KM12 colon 81.4%

CN(C)C(=O)OCc1nc2c(N3CCOCC3)nc(-c3ccccc3)nc2n1C
active: SR leukemia 4.42% | RPMI-8226 leukemia -30% | OVCAR-8 ovarian -5.95% | OVCAR-5 ovarian -85.5% | OVCAR-4 ovarian -82.2% | IGROV1 ovarian -95.2% | OVCAR-3 ovarian -78.1% | HS 578T breast -35.2% | NCI/ADR-RES ovarian -8.35% | T-47D breast -50.3% | BT-549 breast -31.1% | MDA-MB-435 melanoma -89.1% | SW-620 colon -77.7% | MCF7 breast -60% | HCT-116 colon -56.6% | HCC-2998 colon -78.3%
inactive: SK-OV-3 ovarian 59.7%

COc1cc(-c2nc3sccn3c2-c2ccnc(NCCNS(=O)(=O)c3ccc(F)cc3)n2)ccc1F
active: SR leukemia 8.1% | RPMI-8226 leukemia -39.4% | OVCAR-8 ovarian -9.78% | IGROV1 ovarian 3.95% | NCI/ADR-RES ovarian 8.6% | T-47D breast -3.67% | MDA-MB-435 melanoma 2.5% | MCF7 breast 5.83% | HCT-116 colon 6.58%
inactive: OVCAR-5 ovarian 56% | OVCAR-4 ovarian 10.8% | SK-OV-3 ovarian 22.9% | OVCAR-3 ovarian 25.3% | HS 578T breast 28.4% | BT-549 breast 10.5% | SW-620 colon 26.9% | HCC-2998 colon 43.5%

O=C(N/N=C/c1ccc(F)cc1)c1ccccc1Nc1cccc(C(F)(F)F)c1
inactive: SR leukemia 24% | RPMI-8226 leukemia 93.1% | OVCAR-8 ovarian 89.5% | OVCAR-5 ovarian 104% | OVCAR-4 ovarian 84.4% | SK-OV-3 ovarian 94.6% | IGROV1 ovarian 103% | OVCAR-3 ovarian 81.3% | HS 578T breast 112% | NCI/ADR-RES ovarian 107% | T-47D breast 88.2% | BT-549 breast 105% | MDA-MB-435 melanoma 100% | SW-620 colon 96% | MCF7 breast 106% | HCT-116 colon 111% | HCC-2998 colon 107%

O=C1Nc2c(ccc(Cl)c2Cl)/C1=C/c1ccc(O)cc1
inactive: SR leukemia 42% | RPMI-8226 leukemia 78.6% | OVCAR-8 ovarian 92.3% | OVCAR-5 ovarian 90.6% | OVCAR-4 ovarian 72.9% | SK-OV-3 ovarian 86.4% | IGROV1 ovarian 42.6% | OVCAR-3 ovarian 92.9% | HS 578T breast 89% | NCI/ADR-RES ovarian 96.6% | T-47D breast 61.2% | BT-549 breast 82.3% | MDA-MB-435 melanoma 101% | SW-620 colon 79.1% | MCF7 breast 54.1% | HCT-116 colon 72.6% | HCC-2998 colon 80.5%

C#Cc1cccc(NC(=O)Nc2cccc(N=C=S)c2)c1
inactive: SR leukemia 88.9% [8.25 µM] | RPMI-8226 leukemia 99.3% [8.25 µM] | OVCAR-8 ovarian 98.6% [8.25 µM] | OVCAR-5 ovarian 102% [8.25 µM] | OVCAR-4 ovarian 99.6% [8.25 µM] | SK-OV-3 ovarian 120% [8.25 µM] | IGROV1 ovarian 98.4% [8.25 µM] | OVCAR-3 ovarian 115% [8.25 µM] | HS 578T breast 95.6% [8.25 µM] | NCI/ADR-RES ovarian 106% [8.25 µM] | T-47D breast 100% [8.25 µM] | BT-549 breast 102% [8.25 µM] | MDA-MB-435 melanoma 97.3% [8.25 µM] | SW-620 colon 104% [8.25 µM] | MCF7 breast 86.1% [8.25 µM] | HCT-116 colon 95.5% [8.25 µM] | HCC-2998 colon 105% [8.25 µM]

Nc1nc(SN=Nc2ccc(S(N)(=O)=O)cc2)c2[nH]cnc2n1
inactive: OVCAR-8 ovarian 11.2% | OVCAR-5 ovarian 19.4% | OVCAR-4 ovarian 34.7% | IGROV1 ovarian 39.8% | HS 578T breast 36.5% | NCI/ADR-RES ovarian 17.6% | T-47D breast 23.8% | BT-549 breast 36% | SW-620 colon 19.2% | HCT-116 colon 12.3%
active: SR leukemia 5.59% | RPMI-8226 leukemia -15.3% | SK-OV-3 ovarian 7.11% | OVCAR-3 ovarian -13.7% | MDA-MB-435 melanoma 7.71% | MCF7 breast 7.59% | HCC-2998 colon 5.53%

Cc1ccc(C2CC(c3cccc(Nc4ccncc4)c3)=NN2c2cc(Cl)cc(Cl)c2)cc1 (stereo not drawn)
inactive: RPMI-8226 leukemia 16.1% | OVCAR-5 ovarian 71.1% | OVCAR-4 ovarian 15% | SK-OV-3 ovarian 83.4% | IGROV1 ovarian 15.3% | OVCAR-3 ovarian 61.7% | HS 578T breast 62.6% | NCI/ADR-RES ovarian 52.1% | T-47D breast 80.3% | BT-549 breast 101%
active: SR leukemia 1.17% | OVCAR-8 ovarian -36.5% | MDA-MB-435 melanoma -63.2% | SW-620 colon -58% | MCF7 breast -45.1% | HCT-116 colon -78.1% | HCC-2998 colon -77.7%

COc1ccc(Nc2nc(N)nc3c2CCc2occc2-3)cc1
inactive: SR leukemia 85.8% | RPMI-8226 leukemia 101% | OVCAR-8 ovarian 102% | OVCAR-5 ovarian 106% | OVCAR-4 ovarian 96.9% | SK-OV-3 ovarian 97.8% | IGROV1 ovarian 102% | OVCAR-3 ovarian 103% | HS 578T breast 105% | NCI/ADR-RES ovarian 96.2% | T-47D breast 83.4% | BT-549 breast 78.3% | MDA-MB-435 melanoma 105% | SW-620 colon 106% | MCF7 breast 78.7% | HCT-116 colon 90% | HCC-2998 colon 108%

CCN1C(=O)N(CC)C2C1NN=c1s/c(=C3\C(=O)Nc4ccccc43)c(=O)n12 (stereo not drawn)
inactive: SR leukemia 18.4% | RPMI-8226 leukemia 36.9% | OVCAR-8 ovarian 31.6% | OVCAR-5 ovarian 50.6% | OVCAR-4 ovarian 51.1% | SK-OV-3 ovarian 18.4% | IGROV1 ovarian 35.2% | HS 578T breast 13.2% | NCI/ADR-RES ovarian 42% | T-47D breast 15.6% | BT-549 breast 59.8% | SW-620 colon 26.1% | MCF7 breast 28.7% | HCT-116 colon 14.2% | HCC-2998 colon 31.8%
active: OVCAR-3 ovarian -12.8% | MDA-MB-435 melanoma -27.3%

Cn1c(COC(=O)NCCN2CCOCC2)nc2c(N3CCOCC3)nc(-c3ccccc3)nc21
inactive: SK-OV-3 ovarian 77.7%
active: SR leukemia -5.83% | RPMI-8226 leukemia -26.2% | OVCAR-8 ovarian 7.67% | OVCAR-5 ovarian -86.6% | OVCAR-4 ovarian -61.1% | IGROV1 ovarian -93.3% | OVCAR-3 ovarian -86.5% | HS 578T breast -35% | NCI/ADR-RES ovarian -12.7% | T-47D breast -28.9% | BT-549 breast -66.4% | MDA-MB-435 melanoma -87.4% | SW-620 colon -76.9% | MCF7 breast -59% | HCT-116 colon -80.9% | HCC-2998 colon -53.8%

CCC(C)C(N)C(=O)NNc1n[nH]c(=S)n1N (stereo not drawn)
inactive: SR leukemia 99.7% | RPMI-8226 leukemia 99.9% | OVCAR-8 ovarian 97.8% | OVCAR-5 ovarian 99.2% | OVCAR-4 ovarian 102% | SK-OV-3 ovarian 99.3% | IGROV1 ovarian 105% | OVCAR-3 ovarian 107% | HS 578T breast 91.6% | NCI/ADR-RES ovarian 102% | T-47D breast 104% | BT-549 breast 104% | MDA-MB-435 melanoma 103% | SW-620 colon 96.9% | MCF7 breast 96.9% | HCT-116 colon 108% | HCC-2998 colon 106% | KM12 colon 104%

COc1ccc(C2=NN(C(C)=O)C(c3cn(Cc4ccc(Cl)cc4)c4ccccc34)C2)cc1 (stereo not drawn)
inactive: SR leukemia 66.2% | RPMI-8226 leukemia 50% | OVCAR-8 ovarian 78.3% | OVCAR-5 ovarian 79.6% | OVCAR-4 ovarian 70.1% | SK-OV-3 ovarian 90.1% | IGROV1 ovarian 77.5% | OVCAR-3 ovarian 78.1% | HS 578T breast 75.9% | NCI/ADR-RES ovarian 75% | T-47D breast 51.8% | BT-549 breast 97.1% | MDA-MB-435 melanoma 96.5% | SW-620 colon 98.2% | MCF7 breast 84.5% | HCT-116 colon 86.3% | HCC-2998 colon 95.5% | KM12 colon 86.4%

O=C1C(=O)c2c(nc3ncccn23)-c2ccccc21
active: SR leukemia -14.8% | RPMI-8226 leukemia -25.3% | OVCAR-8 ovarian -60.7% | OVCAR-5 ovarian -88.1% | OVCAR-4 ovarian -96.2% | SK-OV-3 ovarian -97.9% | IGROV1 ovarian -58.5% | OVCAR-3 ovarian -50.2% | HS 578T breast -18.7% | NCI/ADR-RES ovarian -32.8% | T-47D breast -48.5% | BT-549 breast -94% | MDA-MB-435 melanoma -93.8% | SW-620 colon -60.6% | MCF7 breast -53.8% | HCT-116 colon -79% | HCC-2998 colon -92.7% | KM12 colon -62.6%

Cc1nccc2c3ccc(OCc4cn(-c5ccc(Cl)cc5)nn4)cc3n(CCCc3ccccc3)c12
active: SR leukemia -34.1% | RPMI-8226 leukemia 7.63% | OVCAR-8 ovarian -33.2% | OVCAR-4 ovarian -51.1% | HS 578T breast -35.7% | NCI/ADR-RES ovarian -44.1%
inactive: OVCAR-5 ovarian 43.4% | SK-OV-3 ovarian 53.2% | IGROV1 ovarian 34% | OVCAR-3 ovarian 26.6% | T-47D breast 74.7% | BT-549 breast 31.8% | MDA-MB-435 melanoma 27.8% | SW-620 colon 12.9% | MCF7 breast 20.2% | HCT-116 colon 31.7% | HCC-2998 colon 70.9%
